Shown are actives, neighbours in structure and some others; about 17% of the full set was active somewhere.
TGFb SMAD3 inh – inhibitors of TGF-b signaling; HepG2 CAGA-GFP TGF-b/SMAD3 reporter, GFP fluorescence, 18 h; TGF-beta stimulated, 500 pg/mL final; Potency, µM (titrated, usually from 46.1 µM), usual class: inhibitors; 410,000 tested, 1.2% active; AID 588855; further: nearly all actives have a fitted effect of over 65% in size
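HEPG2 CAGA-GFP, 1000 cells/well; 2 h settle, 37 C; cpd via pin tool; TGF-b 500 pg/mL final; 18 h, 37 C; GFP imaging ex488/em500-530; %Activity normalised to -TGF-b and +DMSO controls; CRC fit, curve class.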
HepG2 tox – HepG2 cytotoxicity, counter-screen for TGF-b inhibitors. HepG2 CAGA-GFP viability, ATP luminescence, 18 h. Potency, µM (highest dose often 46.1 µM), hits mostly cytotoxic. 410,000 tested, 0.76% active
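CellTiter-Glo luminescence gave cytotoxicity after 18 hours at 37 degrees C. The cells were HepG2 CAGA-GFP in 1% FBS DMEM, stimulated with 500 pg/mL TGF-beta after compound addition. %Activity was normalised to no-cell wells (complete cell-killing) and DMSO (no toxicity), and curves were fitted and classified.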
S2 tox – reduces viability in counter-screen for ATXN expression inhibitors; S2 cells (HEK-293 line with an ATXN2-luciferase reporter) viability, CellTiter-Fluor protease fluorescence, 24 h; Potency, µM (highest dose often 56.7 µM), usual class: cytotoxic; 400,000 tested, 0.49% active; further: nearly all actives have a fitted effect of over 40% in size
ATXN2 expr inh – reduces ATXN2 reporter expression in HEK-293 cells; HEK-293 ATXN2-luciferase reporter, luminescence, 24 h; Potency, µM (series often up to 57 µM), actives largely listed as inhibitors; 360,000 tested, 0.72% active; AID 1745845; further: nearly all actives have a fitted effect of over 55% in size
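qHTS (up to 57 uM final) was run with 24 h compound exposure of reporter cells at 37 °C. Each well was multiplexed: SteadyGlo luminescence measured ATXN2-luciferase expression after a fluorogenic Gly-Phe-AFC viability readout (25 uM final).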
TDP1 cell CPT – DT40-hTDP1 cell growth loss with CPT. Potency, µM (series often up to 46.2 µM), most hits filed as inhibitors. 420,000 tested, 12% active. AID 686979. chicken DT40 Tdp1-/-;hTDP1 cells + 20 nM CPT, ATP luminescence, 48 h; further: nearly all actives have a fitted effect of over 55% in size
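Chicken DT40 Tdp1-/- cells stably complemented with human TDP1 were seeded at 400 cells/well in medium containing 20 nM camptothecin, exposed to pin-transferred compounds, and grown at 37 °C for at least 48 hr. Viability was read as ATP luminescence.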
TDP1 cell noCPT – qHTS for Inhibitors of human tyrosyl-DNA phosphodiesterase 1 (TDP1): qHTS in cells in absence of CPT; AID 686978, 2013; 420,000 tested, 15% active; Potency, µM (doses to about 46.2 µM), actives largely listed as inhibitors; DT40 Tdp1-/- hTDP1 cells, no CPT, ATP luminescence, 48 h; further: nearly all actives have a fitted effect of over 55% in size
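No-CPT arm: Tdp1-/-;hTDP1 DT40 cells (400/well) plus compounds, incubated ≥48 hr at 37 °C. Readout CellTiter-Glo luminescence.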
A number is an active result; 0 = inactive; ? = inconclusive; - = no result given; ! = not confirmed by another sample; [ ] = remark or other dose. The call rests on the fitted dose curve; in most records, active means well fitted curve in the direction sought with a large enough effect; inconclusive means small, poorly fitted or top-dose-only effect, or another doubt; inactive means no such curve, though single readings can be large; an effect the other way counts as inactive or inconclusive.

SMILES	TGFb SMAD3 inh	HepG2 tox	S2 tox	ATXN2 expr inh	TDP1 cell CPT	TDP1 cell noCPT
COC(=O)[C@]12CCCCC=C1N(CCc1ccc(OC)c(OC)c1)C(=O)[C@H](CC(=O)NCCCN1CCCC1=O)C2	-	-	-	-	0	0
CCC(C)NC(=O)c1sc2nc(C)c(C(=O)Nc3ccc(Cl)cc3)c(-c3ccc(Br)cc3)c2c1N (stereo unspecified)	0	0	0	0	?	20.6µM
Cc1nn(C)c(C)c1NS(=O)(=O)c1ccc(Cl)cc1	0	0	0	0	0	0
COCCNC(=O)C1(C)CCCN(CCS(=O)(=O)c2ccc(C)cc2)C1 (stereo unspecified)	0	0	0	0	0	0
Nc1nn(-c2ccccc2)c(N)c1N=Nc1ccc2c(c1)OCO2	0	0	?	0	3.66µM	4.11µM
Cc1ccc(-c2nc3cc(Br)cnc3nc2-c2ccc(C)cc2)cc1	0	0	-	?	15µM	?
Cc1ccccc1NC(=O)NC1(C(=O)NCc2ccco2)CCCCC1	0	0	0	0	0	0
Cc1cc(C)c(C(N)=O)c(Nc2ccc(F)cc2)n1	0	0	0	0	0	0
Cc1cc[n+](CC(=O)c2ccccc2)c2ccccc12	0	0	0	0	0	0
CN(C(=O)c1ccc(NC(=O)Cc2ccc(NC(=O)C3CCCN(C(=O)CCc4ccccc4)C3)cc2)cc1)C1CC1 (stereo unspecified)	0	0	0	0	?	13µM
CC(C)CN1C(=O)C(=O)N(CC(=O)Nc2cccc(Cl)c2Cl)C1=O	0	0	0	0	0	0
CCC(C)NC(=O)c1c(N)n(/N=C/c2ccccn2)c2nc3ccccc3nc12 (stereo unspecified)	0	0	0	0	21µM	21µM
O=C(CSc1cn(CCNC(=O)c2ccccc2)c2ccccc12)NCc1ccco1	0	0	0	0	26µM	?
COc1ccccc1CN(C)CC(=O)Nc1ccc(Cl)cc1F	?	0	0	0	?	?
Cc1ccc(NC2=NC3(CCCC3)N=C(N)N2)c(C)c1	0	0	0	0[11.3 µM]	2.9µM	3.7µM
COc1cc2c(cc1OC)C(c1cccc([N+](=O)[O-])c1)N(C(=O)c1ccc(F)cc1)CC2 (stereo unspecified)	0	0	0	0	18.4µM	13µM
Cc1ccc2c(c1)c1c(n2CC(O)Cn2nc(C)c(Br)c2C)C(=O)CCC1 (stereo unspecified)	0	0	0	0	20.6µM	20.6µM
CN1CCN(S(=O)(=O)c2ccc(NC(=O)c3ccccc3F)cc2)CC1	0	0	?	-	0	?
Cn1c(NC(=S)Nc2ccccc2)nc2ccccc21	0	0	0	0	1.64µM	1.64µM
Cc1ccc(CNC(=O)Cc2c(C)c3cc4c(C)coc4cc3oc2=O)cc1	0	0	-	-	0	0
N#Cc1ccc(OCC(=O)NNC(=S)NC(=O)C2CC2)cc1	0	0	0	0	?	21µM
Cc1cc(C)n2c(NC3CCCCC3)c(CC(C)C)nc2n1	-	-	?	?	?	18µM
Cc1ccn2cc(C(=O)Nc3cccc(C(=O)NC4CC4)c3)nc2c1	0	0	0	0	?	16µM
O=C(c1cccn2c(=O)c3ccc(Cl)cc3nc12)N1CCN(Cc2ccc3c(c2)OCO3)CC1	0	0	0	0	?	18.4µM
CCc1ccc(Nc2ccc(C(N)=O)cc2[N+](=O)[O-])cc1	0	0	?	-	?	23.1µM
SMILES	TGFb SMAD3 inh	HepG2 tox	S2 tox	ATXN2 expr inh	TDP1 cell CPT	TDP1 cell noCPT
Cc1ccc(-n2ncc(C(=O)NCCN3CCN(C)CC3)c2C2CCN(C(=O)OC(C)(C)C)CC2)cc1	0	0	-	-	?	?
O=[N+]([O-])c1ccc(Cn2cc(-c3cccc(C(F)(F)F)c3)nn2)cc1	?	0	0	0	?	15.8µM!
C#CCn1c(C2CC(=O)N(c3ccc(OC)cc3)C2)nc2ccccc21 (stereo unspecified)	?	0	0	0	0	0
CN(c1ccc(C(=O)N2CCN(Cc3ccc4c(c3)OCO4)CC2)cc1)S(C)(=O)=O	0	0	0	0	0	0
CCCNC(=O)Cc1c(C)oc2ccccc12	0	0	0	0	0	0
Cc1ccccc1CN1CCN(S(=O)(=O)c2ccc(F)cc2)CC1	0	0	0	0	?	?
CCN(CC)S(=O)(=O)c1cc(NC(=O)CNc2cccc(S(=O)(=O)N3CCCC3)c2)ccc1C	?	0	?	0	3.26µM	2.59µM
COc1ccc2c(c1)CC/C(=C\C=C\c1ccccc1)C2=O	?	0	0	0	?	23µM
CC(C)CN=Cc1c(O)c([N+](=O)[O-])cc2oc3c(c12)CCCC3	0	0	?	0	?	?
Cc1ccc(NC(=O)C2(C)CCN2CCc2ccccc2)cc1 (stereo unspecified)	?	0	0	0	?	?
COc1ccc([C@H]2CC(=O)C=C(c3cc(OC)ccc3OC)C2)cc1	?	0	0	0	13µM	15µM
Cc1ccc(NC(=O)Cn2c(=O)oc3ccccc32)c(C)c1	0	0	0	0	0	13µM
C[C@H]1CN([C@@H](C)CO)C(=O)Cc2cc(NS(=O)(=O)c3cn(C)cn3)ccc2O[C@@H]1CN(C)C(=O)Nc1ccc(F)cc1	0	0	0	0	0	0
CC(C)CC1C(=O)N(Cc2cn(CCC3OCCCO3)nn2)CCS(=O)(=O)N1Cc1ccc(-c2ccc(Cl)cc2)cc1 (stereo unspecified)	0	0	?	0	?	?
CC(C)(C)C(=O)Cn1ncc(N2CCOCC2)c(Cl)c1=O	0	0	0	-	0	0
CCOc1cccc(N(C(=O)C2COc3ccccc3O2)C(C(=O)NC2CCCCC2)c2ccc(O)cc2)c1 (stereo unspecified)	0	0	0	0	0	?
COc1cccc2sc(=NC(=O)CS(=O)(=O)c3ccccc3)n(C)c12	0	0	0	-	?	15µM
O=c1cccc2n1Cc1cc3ccccc3nc1-2	0	0	0	0	?	?
CC(C)CNC(=O)c1cccc2c(-c3cccnc3)coc12	0	0	0	0	0	0
Oc1ccccc1CN1CCCC(N2CCN(c3cccc(C(F)(F)F)c3)CC2)C1 (stereo unspecified)	0	0	0	0	18.4µM	?
COc1ccccc1CNC(=O)c1cc(-c2cccnc2)nc2ccccc12	0	0	0	0	?	?
CCOC(=O)CCCC(=O)N1CCN(/[N+]([O-])=N/Oc2ccc([N+](=O)[O-])cc2[N+](=O)[O-])CC1	?	0	-	-	-	-
O=C(NCc1ccc(Cl)cc1)c1ccc(CSCc2cccc(Cl)c2)o1	?	0	0	?	0	?

Compound activity: PubChem, National Center for Advancing Translational Sciences (NCATS)
